tim10-1 inh: growth inhibitors of tim10-1 mutant yeast, primary screen, luminescence, uHTS; S. cerevisiae tim10-1 ts strain growth, BacTiter-Glo, 24 h; inhibition, % at 20 µM; 330,000 compounds, 2.2% hits; AID 463190, 2010;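 active means inhibition of at least 40%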;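 further: mutant grown at 25 °C; 0% = DMSO wells with yeast and 100% = wells holding no yeast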
SKKanGAS inh: S. pyogenes SKKanGAS growth inhibitors in kanamycin, primary screen, streptokinase expression inhibitor project, SKKanGAS strain, BacTiter-Glo luminescence; 6 h; inhibition, % at 7.5 µM; 300,000 compounds, 1.3% hits; AID 1662, 2009;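 active means mean replicate score, as percent of positive control median, at least 50; inconclusive means mean below 50 but one replicate at or above 50; inactive means mean and every replicate below 50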;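 further: strain carries kanamycin resistance gene driven by streptokinase promoter and grows in 40 µg/ml kanamycin; loss of luminescence reflects streptokinase promoter inhibition or plain growth inhibition; 0% = median of DMSO wells and 100% = positive control at its reference dose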
NALP1 inh: NALP1 inflammasome inhibitors in reconstituted yeast, colorimetric, S. cerevisiae, triplicate retest | 280,000 compounds, 0.61% hits | AID 2071, 2009 | S. cerevisiae NALP1/ASC/caspase-1 growth, X-gal OD620, 72 h | inhibition, % at 10 µM; in the data active means inhibition mostly above about 24%, no sharp cut-off; inactive means mostly below about 32%
tim23-1 inh: growth inhibitors of tim23-1 mutant yeast, primary screen, luminescence, uHTS; S. cerevisiae tim23-1 growth, BacTiter-Glo luminescence, 24 h; inhibition, % at 20 µM; 330,000 compounds, 1.3% hits; AID 463212, 2010;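 active means growth inhibition of the mutant yeast at or above 50%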;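 further: temperature-sensitive mutant grown at 25 °C; plate controls were DMSO-treated mutant yeast for no effect and medium wells lacking yeast for full effect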
PfHsp90 set2: growth inhibition of PfHsp90-expressing yeast, primary screen, antimalarial PfHsp90 inhibitor project, S. cerevisiae, BacTiter-Glo luminescence, single point, set 2 | BacTiter-Glo ATP, 48 h; yeast lacking PDR1 and PDR3 efflux regulators | inhibition, % at 9.4 µM | 310,000 compounds, 0.32% hits | AID 504621, 2011;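 active means every replicate shows inhibition above about 80%, whatever the replicate mean, limit read from the data; inconclusive means mean inhibition reaches the set limit but some replicate falls short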;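 further: 0% = DMSO neutral controls and 100% = 20 µM radicicol positive controls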
TIM10 inh: growth inhibitors of isogenic TIM10 control yeast, primary screen, counter-screen for tim10-1 yeast inhibitor project, luminescence, uHTS | inhibition, % at 10 µM | AID 463195, 2010 | S. cerevisiae TIM10 strain growth, BacTiter-Glo luminescence, 24 h | 330,000 compounds, 1.4% hits;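 active means inhibition of 40% or more at the single tested concentration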;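 further: wild-type TIM10 isogenic control strain grown at permissive 25 °C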
tim23-1 confirm: tim23-1 mutant yeast growth inhibitors, confirmation, luminescence, single concentration; shares compounds with tim23-1 inh; S. cerevisiae tim23-1 growth, BacTiter-Glo luminescence, 24 h; inhibition, % at 20 µM; 4,400 compounds, 83% hits;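 active means inhibition above about 39% in either of two replicate wells at 20 µM, limit read from the data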;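 further: temperature-sensitive tim23-1 mutant grown at 25 °C; 0% = DMSO wells with yeast and 100% = medium wells without yeast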
An asterisk follows results filed as active; u = inconclusive; x = no result given. An excerpt weighted towards active compounds, which were near 4.8% of everything screened.

SMILES | tim10-1 inh | SKKanGAS inh | NALP1 inh | tim23-1 inh | PfHsp90 set2 | TIM10 inh | tim23-1 confirm
N#Cc1c(-c2ccccc2)nc(SCC(=O)Nc2ccccc2)[nH]c1=O | x | x | 23 | x | -7 | x | x
O=C(N/N=C/c1ccccn1)c1ccc(Br)cc1 | -13 | -3 | 4 | -38 | 24 | 3 | x
Cc1cccc(C(=O)NC(=S)Nc2ccccc2C(F)(F)F)c1 | 30 | 1 | 20 | 51* | -31 | 22 | 38*
CCc1nnc(NS(=O)(=O)c2ccc(NC(=S)NC(=O)/C=C/c3ccc(C(C)C)cc3)cc2)s1 | 32 | 87* | 14 | 52* | -19 | 26 | 55*
CC(C)CN=Cc1c(O)c([N+](=O)[O-])cc2oc3c(c12)CCCC3 | 37 | -8 | 50* | 66* | -12 | 40 | 1
CCOC(=O)c1ccc(Oc2nc(NC)nc(Nc3ccccc3)n2)cc1 | 22 | 3 | 26 | 26 | x | 31 | x
N#C/C(=C\c1ccc(Cl)cc1)C(=O)Nc1cccnc1 | 20 | 4 | -4 | 65* | 27 | 9 | 68*
O=C(Nc1cccc(NC(=O)c2ccco2)c1)c1cccc(Br)c1 | -10 | 3 | 7 | 58* | -9 | 7 | 60*
CC(=O)n1cc(N(C(=O)CCl)c2ccc([N+](=O)[O-])cc2)c2ccccc21 | 32 | 8 | -4 | 64* | 3 | 36 | 49*
CC(=O)Nc1ccc2c(c1)CN(c1cc(C)ccc1C)CO2 | 4 | 5 | 37 | 10 | -1 | -6 | x
COc1ccccc1NC(=O)c1ccc(-n2cccn2)c([N+](=O)[O-])c1 | 4 | -1 | 13 | 11 | -29 | -10 | x
O=C(Cn1nc(-c2ccc(F)cc2)ccc1=O)Nc1ccc(C(=O)NC2CC2)cc1 | 16 | -1 | -8 | 7 | 4 | -2 | x
O=C(Nc1ccc(N2CCN(C(=O)c3ccco3)CC2)c(Cl)c1)c1cccs1 | 28 | 2 | 16 | 58* | 16 | 20 | 53*
CC(=NNC(=S)Nc1ccc(C)cc1)c1ccccn1 | x | x | x | x | 42 | x | x
COc1ccc(CC2=CC(=O)c3ccccc3C2=O)cc1 | 30 | 66* | -8 | 66* | 4 | 36 | 75*
O=C(Nc1scc(-c2ccccc2)c1C(=O)O)c1ccccc1F | 18 | 13 | -5 | 58* | 28 | 29 | 54*
N#Cc1ccc(NC(=S)NC(=O)C2CCCCC2)cc1 | 27 | x | x | 51* | 25 | 33 | 49*
CCOC(=O)/C(C#N)=N/Nc1c(C)n(C)n(-c2ccccc2)c1=O | 12 | 7 | -7 | -2 | 11 | 10 | x
CCCCCC(=O)c1ccc(O)cc1O | 25 | -4 | 2 | 54* | -34 | 33 | 47*
Cc1cc(Oc2ccc(=O)n(C)n2)nc(Oc2ccc(=O)[nH]n2)n1 | -22 | -15 | 8 | 13 | -7 | -6 | x
CCOC(=O)c1nnc(-c2cccs2)nc1Oc1ccc(Cl)cc1 | 27 | 2 | -23 | 49 | -2 | 19 | x
COC(=O)CC1COc2ccccc2N1C(=O)c1ccc(C(C)(C)C)cc1 (stereo unspecified) | 21 | 4 | -8 | 53* | 3 | 25 | 38
O=C(Oc1ccc(O)cc1)C12CC3CC(CC(C3)C1)C2 | -19 | 24 | 0 | 63* | -24 | 25 | 66*
CC1=CC[C@@]23CCCN2C(=O)CCC[C@H]3C1 | 13 | x | x | 89* | -7 | -5 | 7
Cc1cc(N2CCN(C)CC2)nc2ccc(NC(=O)CCC(=O)NCCc3ccc(Cl)cc3)cc12 | 7 | -4 | 13 | 4 | 12 | 0 | x
SMILES | tim10-1 inh | SKKanGAS inh | NALP1 inh | tim23-1 inh | PfHsp90 set2 | TIM10 inh | tim23-1 confirm
O=C(COC(=O)c1ccc2ncsc2c1)Nc1cc(Cl)ccc1F | 30 | x | x | 56* | -13 | 10 | 41*
Cc1ccc(-c2nc(Nc3cccc(O)c3)c3ccccc3n2)cc1 | 16 | 20 | 22 | 83* | 26 | 22 | -21
O=[N+]([O-])c1cc(O)c2ncccc2c1 | 28 | u | 20 | 67* | x | 17 | 70*
COc1ccccc1Nc1nc2ccc(C)cc2n2cnnc12 | 32 | -7 | 0 | 51* | -8 | 21 | 32
COc1cc(C(=O)NCCC2=CCCCC2)cc(OC)c1OC | 12 | 3 | -4 | 18 | -24 | -8 | x
CC(C)(C)[C@H]1C=C(C(=O)N2CCOCC2)O[C@@H](OCc2ccc(CO)cc2)C1 | 7 | 0 | 12 | 93* | -44 | 3 | 27
CCN1CCN(c2cc(-c3ccccc3)nc3cc(-c4cccc(F)c4)nn23)CC1 | 26 | 20 | 31 | 53* | 13 | 25 | 33
O=C(COC(=O)c1ccc2c(c1)OCO2)Nc1ccccc1 | -2 | -1 | 16 | 6 | 2 | 5 | x
COc1ccc(N2C(=O)CC(NCc3cccs3)C2=O)cc1 (stereo unspecified) | -4 | 0 | -31 | 55* | -24 | 1 | 13
Cc1ccc(NC(=O)c2cc(S(=O)(=O)N3CCCCC3)ccc2N2CCOCC2)cc1F | 18 | -2 | -15 | 24 | -15 | 11 | x
CCCCCOC(=O)Cc1c(C)nc(-c2ccccc2)[nH]c1=O | 31 | 0 | -5 | 54* | 0 | 20 | 52*
O=C(NCc1ccco1)c1c[nH]c2ccc(S(=O)(=O)N3CCOCC3)cc2c1=O | x | x | 15 | x | 6 | x | x
Cc1ccc(S(=O)(=O)NCc2csc(-c3cccs3)n2)cc1 | 36 | -6 | x | 59* | 4 | 31 | 43*
c1ccc(Nc2nc(-c3cccs3)cs2)nc1 | 17 | -2 | -68 | 57* | -13 | 29 | 34
NC1=C(Br)C(=O)c2ccccc2C1=O | 25 | 17 | 16 | 56* | -7 | 33 | 52*
c1nc(NCC2(N3CCOCC3)CCCCC2)c2ccsc2n1 | 5 | -5 | 5 | 19 | 13 | -7 | x
C/C(=N\NC(=S)Nc1cc(S(=O)(=O)N2CCOCC2)ccc1Cl)c1ccc(N2CCOCC2)cc1 | 9 | 16 | 10 | 3 | 8 | 23 | x
COc1cc(Br)cc(C(c2c(C)n(C)n(-c3ccccc3)c2=O)c2c(C)n(C)n(-c3ccccc3)c2=O)c1O | 5 | -2 | x | 4 | x | 21 | x
O=C(Nc1cc(C(F)(F)F)ccc1-n1cncn1)c1ccc(Br)cc1 | 19 | 2 | 2 | 18 | -1 | 29 | x
COC(=O)C1CCN(Cc2cc(=O)oc3cc(C)c(Cl)cc23)CC1 | 0 | -2 | 15 | 14 | 4 | 23 | x
CCN(CC)S(=O)(=O)c1ccc(C(=O)Nc2nnc(-c3ccco3)o2)cc1 | 18 | 8 | 4 | 4 | -2 | -4 | x
NC(=O)NCc1cccs1 | 13 | -4 | -7 | 5 | -16 | 4 | x

Screens from PubChem BioAssay.
